What was measured:
Experiment in all cases: DAPPL (digital affinity profiling via proximity ligation, sequencing); 10 mM Tris-HCl pH 7.5, 50 mM NaCl, 1 mM DTT, 4% glycerol, room temperature, 30 min; GST-TFs on glutathione beads, 16-mer random dsDNA library, 0.1% formaldehyde crosslink after washing; high values mean tight binding
Conditions in all cases: protein: recombinant; tags: N-terminal GST; dsDNA, one strand shown
FLI1 = target: T1, FLI1 (Homo sapiens, UniProt Q01543 1-452)
T1 sequence: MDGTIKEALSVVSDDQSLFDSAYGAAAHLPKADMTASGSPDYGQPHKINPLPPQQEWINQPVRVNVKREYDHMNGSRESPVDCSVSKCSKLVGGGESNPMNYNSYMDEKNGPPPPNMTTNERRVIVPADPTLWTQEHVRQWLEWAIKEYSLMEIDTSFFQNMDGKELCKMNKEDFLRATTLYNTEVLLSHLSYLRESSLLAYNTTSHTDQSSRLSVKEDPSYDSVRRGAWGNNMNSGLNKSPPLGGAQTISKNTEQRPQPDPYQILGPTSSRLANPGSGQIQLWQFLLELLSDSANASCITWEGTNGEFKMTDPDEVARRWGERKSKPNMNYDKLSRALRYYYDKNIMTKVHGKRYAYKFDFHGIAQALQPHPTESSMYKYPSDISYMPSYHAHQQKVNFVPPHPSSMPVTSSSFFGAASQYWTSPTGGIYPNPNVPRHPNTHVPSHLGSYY
Method in brief: (§1)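 Pools were built from human transcription factors expressed in yeast as GST fusions, captured on glutathione beads and DNA-barcoded, along with a tag-only sample. Incubation with 200 nmole of a 16-mer random double-stranded DNA library lasted 30 min at room temperature in Tris/NaCl/DTT/glycerol buffer, and was followed by washing, 0.1% formaldehyde crosslinking, proximity ligation, PCR amplification and Illumina NextSeq500 sequencing. Binding signal is the quotient of each hexamer's read frequency for a factor and its frequency for the tag-only sample.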

GABPA = target: T2, GABPA (Homo sapiens, UniProt Q06546 1-454)
T2 sequence: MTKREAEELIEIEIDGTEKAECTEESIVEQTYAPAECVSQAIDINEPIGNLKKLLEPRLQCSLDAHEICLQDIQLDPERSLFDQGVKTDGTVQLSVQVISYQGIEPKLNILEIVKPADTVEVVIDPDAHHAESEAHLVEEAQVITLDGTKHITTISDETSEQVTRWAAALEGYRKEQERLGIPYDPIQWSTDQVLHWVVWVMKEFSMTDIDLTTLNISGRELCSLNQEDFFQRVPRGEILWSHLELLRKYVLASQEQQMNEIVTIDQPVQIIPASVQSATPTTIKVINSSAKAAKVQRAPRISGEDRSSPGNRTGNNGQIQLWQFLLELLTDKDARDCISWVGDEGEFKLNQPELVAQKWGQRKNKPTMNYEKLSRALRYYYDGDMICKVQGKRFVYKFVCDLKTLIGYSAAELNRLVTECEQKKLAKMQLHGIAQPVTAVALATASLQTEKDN
Method in brief: as §1

ERG = target: T3, ERG (Homo sapiens, UniProt P11308 1-479)
T3 sequence: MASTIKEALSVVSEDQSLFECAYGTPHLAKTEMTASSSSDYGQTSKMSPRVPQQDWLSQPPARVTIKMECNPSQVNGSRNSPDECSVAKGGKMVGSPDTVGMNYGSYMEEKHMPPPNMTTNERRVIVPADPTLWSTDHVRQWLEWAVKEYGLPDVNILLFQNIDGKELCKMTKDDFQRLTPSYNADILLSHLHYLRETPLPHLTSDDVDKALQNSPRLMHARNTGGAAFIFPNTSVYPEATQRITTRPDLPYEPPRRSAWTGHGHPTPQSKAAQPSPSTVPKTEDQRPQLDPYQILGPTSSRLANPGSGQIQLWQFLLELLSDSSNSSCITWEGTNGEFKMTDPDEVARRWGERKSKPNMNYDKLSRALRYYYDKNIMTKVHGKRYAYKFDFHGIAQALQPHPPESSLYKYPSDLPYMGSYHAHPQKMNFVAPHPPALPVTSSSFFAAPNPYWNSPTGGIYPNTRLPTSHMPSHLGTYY
Method in brief: as §1

ELF1 = ELF1 (Homo sapiens, UniProt P32519 1-619)
ELF1, sequence (P32519 whole entry): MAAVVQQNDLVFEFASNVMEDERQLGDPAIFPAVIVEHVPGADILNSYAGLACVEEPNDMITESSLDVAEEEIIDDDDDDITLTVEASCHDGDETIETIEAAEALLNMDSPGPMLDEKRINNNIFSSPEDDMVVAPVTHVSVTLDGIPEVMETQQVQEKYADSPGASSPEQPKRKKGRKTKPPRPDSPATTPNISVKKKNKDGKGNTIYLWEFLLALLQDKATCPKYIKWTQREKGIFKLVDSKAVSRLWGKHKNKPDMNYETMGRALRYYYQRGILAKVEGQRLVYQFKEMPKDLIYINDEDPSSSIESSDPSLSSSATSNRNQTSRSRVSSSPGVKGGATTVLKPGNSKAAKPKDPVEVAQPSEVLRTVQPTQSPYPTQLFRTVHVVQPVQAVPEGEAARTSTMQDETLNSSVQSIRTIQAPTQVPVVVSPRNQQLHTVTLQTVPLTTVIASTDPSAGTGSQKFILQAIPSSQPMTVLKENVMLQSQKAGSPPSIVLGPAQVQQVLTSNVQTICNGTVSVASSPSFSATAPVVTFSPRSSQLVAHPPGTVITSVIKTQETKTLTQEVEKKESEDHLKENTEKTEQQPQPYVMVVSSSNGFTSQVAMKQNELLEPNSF
Method in brief: as §1

EHF = target: T4, EHF (Homo sapiens, UniProt Q9NZC4 1-300)
T4 sequence: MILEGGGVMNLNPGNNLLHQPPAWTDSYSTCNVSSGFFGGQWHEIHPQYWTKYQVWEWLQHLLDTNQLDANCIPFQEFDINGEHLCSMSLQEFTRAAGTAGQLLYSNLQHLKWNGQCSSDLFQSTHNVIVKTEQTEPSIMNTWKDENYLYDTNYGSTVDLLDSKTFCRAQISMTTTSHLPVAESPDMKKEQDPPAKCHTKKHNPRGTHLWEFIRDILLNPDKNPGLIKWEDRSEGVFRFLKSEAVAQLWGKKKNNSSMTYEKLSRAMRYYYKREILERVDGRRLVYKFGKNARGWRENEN
Method in brief: as §1

SPI1 = SPI1 (Homo sapiens, UniProt P17947 1-270)
Method in brief: as §1

SPIB = SPIB (Homo sapiens, UniProt Q01892 1-262)
SPIB, sequence (Q01892 whole entry): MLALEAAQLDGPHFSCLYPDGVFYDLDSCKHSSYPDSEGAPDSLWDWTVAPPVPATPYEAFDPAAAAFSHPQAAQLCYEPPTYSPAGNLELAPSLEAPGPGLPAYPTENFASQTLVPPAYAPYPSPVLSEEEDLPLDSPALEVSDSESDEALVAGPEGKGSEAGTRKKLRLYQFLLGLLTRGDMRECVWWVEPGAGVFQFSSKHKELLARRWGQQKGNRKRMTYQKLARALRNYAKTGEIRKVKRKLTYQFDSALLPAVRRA
Method in brief: as §1

ETV5 = ETV5 (Homo sapiens, UniProt P41161 1-510)
ETV5, sequence (P41161 whole entry): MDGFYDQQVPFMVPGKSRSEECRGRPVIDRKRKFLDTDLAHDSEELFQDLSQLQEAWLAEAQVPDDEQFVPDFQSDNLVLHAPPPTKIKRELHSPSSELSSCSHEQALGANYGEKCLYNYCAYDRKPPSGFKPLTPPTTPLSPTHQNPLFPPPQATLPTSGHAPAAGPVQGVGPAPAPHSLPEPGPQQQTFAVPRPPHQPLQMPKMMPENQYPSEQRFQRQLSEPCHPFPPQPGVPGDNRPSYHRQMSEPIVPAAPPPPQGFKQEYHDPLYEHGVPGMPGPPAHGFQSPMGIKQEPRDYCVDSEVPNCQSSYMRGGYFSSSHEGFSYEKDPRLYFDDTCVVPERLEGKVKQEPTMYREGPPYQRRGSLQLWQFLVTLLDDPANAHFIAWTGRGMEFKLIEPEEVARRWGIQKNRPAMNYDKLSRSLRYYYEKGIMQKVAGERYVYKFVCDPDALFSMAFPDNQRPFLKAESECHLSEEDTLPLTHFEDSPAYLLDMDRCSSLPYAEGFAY
Method in brief: as §1

ELF4 = ELF4 (Homo sapiens, UniProt Q99607 1-663)
ELF4, sequence (Q99607 whole entry): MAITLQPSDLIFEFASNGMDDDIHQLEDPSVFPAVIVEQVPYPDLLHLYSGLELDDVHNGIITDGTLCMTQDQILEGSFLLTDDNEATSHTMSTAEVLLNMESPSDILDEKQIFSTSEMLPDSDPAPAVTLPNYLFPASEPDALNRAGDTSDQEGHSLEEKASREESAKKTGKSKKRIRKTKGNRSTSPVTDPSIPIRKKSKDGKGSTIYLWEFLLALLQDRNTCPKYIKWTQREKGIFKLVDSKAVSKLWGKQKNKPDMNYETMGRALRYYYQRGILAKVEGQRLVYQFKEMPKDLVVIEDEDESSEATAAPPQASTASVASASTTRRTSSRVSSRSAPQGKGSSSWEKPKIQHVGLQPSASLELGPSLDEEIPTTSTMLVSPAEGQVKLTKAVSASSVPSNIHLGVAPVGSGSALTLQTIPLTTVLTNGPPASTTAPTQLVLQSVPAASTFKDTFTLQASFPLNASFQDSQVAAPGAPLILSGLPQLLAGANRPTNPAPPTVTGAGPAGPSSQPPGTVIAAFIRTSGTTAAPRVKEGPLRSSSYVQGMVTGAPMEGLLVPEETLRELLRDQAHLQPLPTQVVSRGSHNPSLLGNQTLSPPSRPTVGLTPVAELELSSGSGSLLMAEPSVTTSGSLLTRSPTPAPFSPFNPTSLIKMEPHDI
Method in brief: as §1

ETV2 = target: T5, ETV2 (Homo sapiens, UniProt O00321 1-342)
T5 sequence: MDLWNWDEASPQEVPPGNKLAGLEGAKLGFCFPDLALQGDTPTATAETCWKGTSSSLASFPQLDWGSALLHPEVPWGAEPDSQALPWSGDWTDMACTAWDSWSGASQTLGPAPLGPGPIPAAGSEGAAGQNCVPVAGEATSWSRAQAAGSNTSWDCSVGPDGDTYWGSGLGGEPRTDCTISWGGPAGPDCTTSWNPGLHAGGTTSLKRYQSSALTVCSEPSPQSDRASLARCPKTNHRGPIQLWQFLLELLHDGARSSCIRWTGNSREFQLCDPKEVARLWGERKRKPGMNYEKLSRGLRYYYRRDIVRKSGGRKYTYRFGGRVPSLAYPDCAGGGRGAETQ
Method in brief: as §1

ELF3 = target: T6, ELF3 (Homo sapiens, UniProt P78545 1-371)
T6 sequence: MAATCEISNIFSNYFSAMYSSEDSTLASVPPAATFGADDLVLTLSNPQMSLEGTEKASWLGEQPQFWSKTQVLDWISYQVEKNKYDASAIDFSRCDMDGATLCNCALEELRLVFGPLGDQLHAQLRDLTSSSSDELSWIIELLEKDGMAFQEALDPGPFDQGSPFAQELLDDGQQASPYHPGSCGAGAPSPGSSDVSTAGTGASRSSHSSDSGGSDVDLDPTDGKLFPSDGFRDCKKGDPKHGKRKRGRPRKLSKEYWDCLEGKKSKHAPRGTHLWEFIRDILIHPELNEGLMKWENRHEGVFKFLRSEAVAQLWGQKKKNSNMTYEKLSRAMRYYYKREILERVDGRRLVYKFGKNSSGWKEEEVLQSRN
Method in brief: as §1

ETV1 = ETV1 (Homo sapiens, UniProt P50549 1-477)
ETV1, sequence (P50549 whole entry): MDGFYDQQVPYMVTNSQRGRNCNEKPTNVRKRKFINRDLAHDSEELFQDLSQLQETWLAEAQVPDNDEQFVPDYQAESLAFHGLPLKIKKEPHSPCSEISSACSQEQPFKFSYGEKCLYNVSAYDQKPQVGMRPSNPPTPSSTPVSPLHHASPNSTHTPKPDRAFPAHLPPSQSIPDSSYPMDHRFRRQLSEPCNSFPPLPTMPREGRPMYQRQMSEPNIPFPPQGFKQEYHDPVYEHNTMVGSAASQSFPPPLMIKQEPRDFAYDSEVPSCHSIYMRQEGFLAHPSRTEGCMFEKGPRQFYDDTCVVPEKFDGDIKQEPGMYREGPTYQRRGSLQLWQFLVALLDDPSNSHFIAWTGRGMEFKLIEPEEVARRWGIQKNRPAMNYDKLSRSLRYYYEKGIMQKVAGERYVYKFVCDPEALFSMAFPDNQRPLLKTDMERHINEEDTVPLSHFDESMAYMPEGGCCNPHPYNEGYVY
Method in brief: as §1

ERF = target: T7, ERF (Homo sapiens, UniProt P50548 1-548)
T7 sequence: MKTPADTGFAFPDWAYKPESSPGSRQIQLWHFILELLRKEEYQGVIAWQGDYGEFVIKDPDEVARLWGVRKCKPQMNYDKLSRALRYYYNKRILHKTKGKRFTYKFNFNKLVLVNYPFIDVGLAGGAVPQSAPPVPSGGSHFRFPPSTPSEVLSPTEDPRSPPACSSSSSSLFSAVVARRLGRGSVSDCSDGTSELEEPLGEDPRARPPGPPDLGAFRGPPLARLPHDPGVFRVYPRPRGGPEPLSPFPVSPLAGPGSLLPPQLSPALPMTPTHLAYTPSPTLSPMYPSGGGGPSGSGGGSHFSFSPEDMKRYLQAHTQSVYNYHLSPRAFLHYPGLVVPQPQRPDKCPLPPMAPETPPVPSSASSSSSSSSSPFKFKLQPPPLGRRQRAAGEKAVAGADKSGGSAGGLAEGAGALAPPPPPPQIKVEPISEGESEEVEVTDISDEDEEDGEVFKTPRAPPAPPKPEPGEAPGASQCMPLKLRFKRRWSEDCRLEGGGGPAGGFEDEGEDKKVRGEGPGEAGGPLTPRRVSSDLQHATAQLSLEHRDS
Method in brief: as §1

ETV3L = target: T8, ETV3L (Homo sapiens, UniProt Q6ZN32 1-361)
T8 sequence: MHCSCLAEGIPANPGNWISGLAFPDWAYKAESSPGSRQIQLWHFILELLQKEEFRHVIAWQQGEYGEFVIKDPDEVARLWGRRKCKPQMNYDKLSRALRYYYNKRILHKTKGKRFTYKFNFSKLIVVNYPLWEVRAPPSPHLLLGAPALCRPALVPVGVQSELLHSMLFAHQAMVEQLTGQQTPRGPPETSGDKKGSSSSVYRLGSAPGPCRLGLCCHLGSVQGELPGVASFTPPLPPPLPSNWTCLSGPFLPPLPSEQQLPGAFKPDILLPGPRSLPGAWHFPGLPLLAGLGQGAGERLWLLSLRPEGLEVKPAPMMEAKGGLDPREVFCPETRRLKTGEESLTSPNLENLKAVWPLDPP
Method in brief: as §1

ETS2 = target: T9, ETS2 (Homo sapiens, UniProt P15036 1-469)
T9 sequence: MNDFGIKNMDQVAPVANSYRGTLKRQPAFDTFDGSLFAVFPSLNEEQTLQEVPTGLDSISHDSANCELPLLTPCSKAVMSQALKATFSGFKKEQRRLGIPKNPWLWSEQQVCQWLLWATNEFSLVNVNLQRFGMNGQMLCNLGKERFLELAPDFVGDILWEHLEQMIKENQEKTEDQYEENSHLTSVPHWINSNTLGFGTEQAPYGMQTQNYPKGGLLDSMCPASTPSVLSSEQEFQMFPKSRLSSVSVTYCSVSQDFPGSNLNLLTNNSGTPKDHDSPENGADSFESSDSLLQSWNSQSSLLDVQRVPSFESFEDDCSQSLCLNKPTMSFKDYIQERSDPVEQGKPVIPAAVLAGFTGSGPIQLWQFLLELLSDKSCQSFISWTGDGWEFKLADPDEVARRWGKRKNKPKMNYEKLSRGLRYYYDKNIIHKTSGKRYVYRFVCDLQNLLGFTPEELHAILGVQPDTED
Method in brief: as §1

ETV7 = target: T10, ETV7 (Homo sapiens, UniProt Q9Y603 1-341)
T10 sequence: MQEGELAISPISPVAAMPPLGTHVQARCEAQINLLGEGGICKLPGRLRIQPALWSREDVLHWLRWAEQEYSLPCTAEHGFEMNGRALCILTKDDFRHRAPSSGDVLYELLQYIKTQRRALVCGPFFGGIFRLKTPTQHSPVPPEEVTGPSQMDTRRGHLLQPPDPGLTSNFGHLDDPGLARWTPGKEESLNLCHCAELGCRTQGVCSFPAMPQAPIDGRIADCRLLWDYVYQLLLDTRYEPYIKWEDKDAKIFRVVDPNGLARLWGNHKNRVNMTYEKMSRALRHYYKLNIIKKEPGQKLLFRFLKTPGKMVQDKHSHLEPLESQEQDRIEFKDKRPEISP
Method in brief: as §1

ELK1 = target: T11, ELK1 (Homo sapiens, UniProt P19419 1-428)
T11 sequence: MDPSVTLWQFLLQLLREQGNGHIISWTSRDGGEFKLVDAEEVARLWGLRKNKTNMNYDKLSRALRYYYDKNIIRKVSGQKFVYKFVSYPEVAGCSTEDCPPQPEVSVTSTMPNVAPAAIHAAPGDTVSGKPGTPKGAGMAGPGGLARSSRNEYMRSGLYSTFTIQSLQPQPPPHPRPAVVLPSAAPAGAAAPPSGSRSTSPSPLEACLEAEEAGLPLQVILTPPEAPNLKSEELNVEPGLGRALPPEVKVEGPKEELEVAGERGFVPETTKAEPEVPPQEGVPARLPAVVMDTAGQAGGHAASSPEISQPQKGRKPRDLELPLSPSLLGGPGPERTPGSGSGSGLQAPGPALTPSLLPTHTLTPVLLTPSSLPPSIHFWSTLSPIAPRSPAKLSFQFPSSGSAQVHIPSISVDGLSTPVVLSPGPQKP
Method in brief: as §1

ETV6 = ETV6 (Homo sapiens, UniProt P41212 1-452)
ETV6, sequence (P41212 whole entry): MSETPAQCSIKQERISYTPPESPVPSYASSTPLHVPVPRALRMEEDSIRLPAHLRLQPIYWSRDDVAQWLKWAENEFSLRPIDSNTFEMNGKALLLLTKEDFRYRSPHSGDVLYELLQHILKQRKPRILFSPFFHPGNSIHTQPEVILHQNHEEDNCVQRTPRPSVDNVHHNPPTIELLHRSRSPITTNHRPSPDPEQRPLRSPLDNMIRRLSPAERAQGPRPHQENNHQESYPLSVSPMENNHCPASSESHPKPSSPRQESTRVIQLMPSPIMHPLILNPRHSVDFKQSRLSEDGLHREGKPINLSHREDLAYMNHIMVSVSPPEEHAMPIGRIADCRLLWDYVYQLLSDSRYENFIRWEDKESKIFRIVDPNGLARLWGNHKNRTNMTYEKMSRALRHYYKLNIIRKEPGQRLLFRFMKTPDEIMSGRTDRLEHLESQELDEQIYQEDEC
Method in brief: as §1

Sequence | binding signal (FLI1) | binding signal (GABPA) | binding signal (ERG) | binding signal (ELF1) | binding signal (EHF) | binding signal (SPI1) | binding signal (SPIB) | binding signal (ETV5) | binding signal (ELF4) | binding signal (ETV2) | binding signal (ELF3) | binding signal (ETV1) | binding signal (ERF) | binding signal (ETV3L) | binding signal (ETS2) | binding signal (ETV7) | binding signal (ELK1) | binding signal (ETV6)
TGTGGT | 1.08 fold enrichment (6-mer frequency, TF over GST control) | 1.09 fold enrichment (6-mer frequency, TF over GST control) | 1.07 fold enrichment (6-mer frequency, TF over GST control) | 1.01 fold enrichment (6-mer frequency, TF over GST control) | 1.08 fold enrichment (6-mer frequency, TF over GST control) | 1.05 fold enrichment (6-mer frequency, TF over GST control) | 1.16 fold enrichment (6-mer frequency, TF over GST control) | 1.04 fold enrichment (6-mer frequency, TF over GST control) | 1.04 fold enrichment (6-mer frequency, TF over GST control) | 1.07 fold enrichment (6-mer frequency, TF over GST control) | 1.2 fold enrichment (6-mer frequency, TF over GST control) | 1.01 fold enrichment (6-mer frequency, TF over GST control) | 1.06 fold enrichment (6-mer frequency, TF over GST control) | 1.04 fold enrichment (6-mer frequency, TF over GST control) | 1.05 fold enrichment (6-mer frequency, TF over GST control) | 1.11 fold enrichment (6-mer frequency, TF over GST control) |  | 
TCGTCA | 1.05 fold enrichment (6-mer frequency, TF over GST control) | 1.06 fold enrichment (6-mer frequency, TF over GST control) |  | 1.04 fold enrichment (6-mer frequency, TF over GST control) | 1.02 fold enrichment (6-mer frequency, TF over GST control) | 1.02 fold enrichment (6-mer frequency, TF over GST control) | 1.04 fold enrichment (6-mer frequency, TF over GST control) | 1.04 fold enrichment (6-mer frequency, TF over GST control) | 1.11 fold enrichment (6-mer frequency, TF over GST control) | 1.02 fold enrichment (6-mer frequency, TF over GST control) |  | 1.09 fold enrichment (6-mer frequency, TF over GST control) | 1.06 fold enrichment (6-mer frequency, TF over GST control) |  | 1.1 fold enrichment (6-mer frequency, TF over GST control) |  | 1.09 fold enrichment (6-mer frequency, TF over GST control) | 1.03 fold enrichment (6-mer frequency, TF over GST control)

Reference: article PMC7862700, “An all-to-all approach to the identification of sequence-specific readers for epigenetic DNA modifications on cytosine”
